LYPLA1 counter – LYPLA1 (human) inhibition in PME1 counter-screen; AID 2174; O75608; inhibition, % at 5.9 µM; 0.16% of 320,000 active; recombinant LYPLA1, FP-Rh probe fluorescence polarization;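 active = inhibition above the mean of all tested compounds plus 3 SD, set per campaign, cut at about 14% in these data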;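 note: inhibitors block serine hydrolase probe labeling of LYPLA1 so polarization falls; 0% = enzyme with DMSO and 100% = wells lacking LYPLA1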
LYPLA2 inh – blocks human lysophospholipase 2, a PME1 counter-screen. O95372. recombinant LYPLA2, FP-Rh probe fluorescence polarization. inhibition, % at 5.9 µM. 0.38% of 320,000 active;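 active = inhibition above the screen-wide mean plus 3 SD, limit set per campaign, cut at about 26% in these data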;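 note: 0% = LYPLA2 with DMSO and 100% = wells lacking LYPLA2 enzyme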
MEX-5 binding – C. elegans MEX-5 TCR-2 RNA binding activity | Q9XUB2 | 0.38% of 300,000 active | MEX-5/FITC-TCR2 RNA binding, fluorescence polarization; stronger effect = lower value | AID 1832 | activity score (negative = inhibition of binding), % at 10 µM;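 active = inhibition past about -25% in most replicates, and total fluorescence under double the plate's negative control median, limit read from the data; inconclusive = replicates evenly split on the limit, or fluorescence at least double controls; inactive = too little inhibition in most replicates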;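 note: 0% = DMSO and -100% = 5 µM competing unlabeled TCR2 RNA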
Target sequence (Q9XUB2 whole entry, looked up): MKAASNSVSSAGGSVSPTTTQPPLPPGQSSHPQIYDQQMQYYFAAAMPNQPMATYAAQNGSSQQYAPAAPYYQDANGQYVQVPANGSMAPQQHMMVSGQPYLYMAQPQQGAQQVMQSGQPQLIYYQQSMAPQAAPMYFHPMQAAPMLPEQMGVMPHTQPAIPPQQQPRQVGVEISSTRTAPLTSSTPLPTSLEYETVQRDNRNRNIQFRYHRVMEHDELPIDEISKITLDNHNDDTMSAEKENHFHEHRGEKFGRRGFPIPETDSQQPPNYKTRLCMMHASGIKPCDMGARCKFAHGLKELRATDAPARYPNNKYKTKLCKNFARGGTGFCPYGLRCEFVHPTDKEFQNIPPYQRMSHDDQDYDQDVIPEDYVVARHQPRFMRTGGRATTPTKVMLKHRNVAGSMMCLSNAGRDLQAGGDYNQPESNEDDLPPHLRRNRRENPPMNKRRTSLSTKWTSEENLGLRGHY
PME-1 primary – PME-1 (human) inhibition | Q9Y570 | recombinant PME-1, FP-Rh probe fluorescence polarization | inhibition, % at 5.9 µM | 0.53% of 320,000 active | AID 2130;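 active = inhibition above the campaign mean of all compounds plus 3 SD, cut at about 26% in these data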;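 note: competitive labeling of PME-1 active site by serine hydrolase directed probe; 0% = PME-1 with DMSO and 100% = wells lacking PME-1 enzyme; inhibitors block probe labeling so polarization falls and inhibition rises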
PREPL inh – human PREPL enzyme inhibition; 0.68% of 320,000 active; AID 2751; recombinant PREPL, fluorescence polarization activity-based probe; inhibition, % at 5.96 µM; in the data active = inhibition above about 43%;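 note: 0% = enzyme with DMSO and 100% = wells lacking enzyme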
Fam108B inh – Fam108B inhibition, counter-screen for RBBP9 inhibitors | AID 1947 | recombinant Fam108B, FP-Rh probe fluorescence polarization | inhibition, % at 9.51 µM | 0.33% of 300,000 active;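 active = inhibition above the screen mean inhibition plus 3 SD, computed separately per campaign, cut at about 18% in these data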;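 note: inhibitors lower polarization as less probe binds the enzyme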
* hit, by the source's call; ? = inconclusive; / = no result given. Shown are actives, neighbours in structure and some others; about 1.6% of the full set was active somewhere.

SMILES | LYPLA1 counter | LYPLA2 inh | MEX-5 binding | PME-1 primary | PREPL inh | Fam108B inh
Oc1ccc(-c2cn3c(n2)SCC3)cc1O | -3 | 2 | -40* | -7 | 8 | 1
O=C1COc2ccc(-c3csc(NCCc4ccccc4)n3)cc2N1 | -5 | -9 | 2 | 11 | 51* | 0
Clc1cccc(/C=N/Nc2nc(Cl)nc3ccccc23)c1 | -3 | 6 | -2 | 1 | 46* | -5
C/C(=N/Nc1ccnc2cc(Cl)ccc12)c1ccc(N)cc1 | -6 | -9 | 1 | 36* | 37 | 6
CCOC(=O)c1[nH]c(=O)[nH]c1CN(Cc1ccco1)Cc1[nH]c(=O)[nH]c1C(=O)OCC | 2 | -2 | -2 | -1 | 23 | 2
Cc1cc(-c2ccc(N=Nc3c(S(=O)(=O)O)cc4cc(S(=O)(=O)O)cc(N)c4c3O)c(C)c2)ccc1N=Nc1c(S(=O)(=O)O)cc2cc(S(=O)(=O)O)cc(N)c2c1O | -22 | -19 | / | 3 | 24 | 36*
O=[N+]([O-])c1cc(-c2ccc(/C=N/n3cnnc3)o2)ccc1Cl | 1 | -1 | -40* | -1 | 19 | -2
N#C/C(=C(\O)c1cc(Cl)sc1Cl)c1nc2ccccc2[nH]1 | 0 | -2 | -5 | 35* | 8 | 12
O=c1[nH]c(/C=C/c2cccc3ccccc23)nc2ccccc12 | -12 | -17 | -50* | -13 | -7 | -29
NS(=O)(=O)c1cccc(NC(=O)CSc2nnc(C3CC3)n2C2CC2)c1 | 0 | 3 | / | -1 | 13 | /
COC/C=C/C1=CC2=CC(=O)C(C)(OC(=O)c3cnc4ccccc4n3)C(=O)C2=CN1c1cccc(C#N)c1 (stereo not drawn) | -1 | 4 | -4 | 4 | 10 | 1
CCN(CC)S(=O)(=O)c1ccc(C)c(NC(=O)COC(=O)c2ccc(C)c(S(=O)(=O)N3CCOCC3)c2)c1 | -1 | -1 | -2 | 51* | 4 | -6
O=C(C1=C[C@H](c2ccc(C(F)(F)F)cc2)C[C@H](OCc2ccc(CO)cc2)O1)N1CCOCC1 | 3 | 7 | -4 | 2 | 29 | 3
CCNc1sc(C(=O)c2cccs2)c(N)c1-c1nc2ccccc2s1 | 1 | 0 | -2 | 13 | 10 | 4
CCCN(CCC)CCCNC(=O)c1cn(CC)c2ccc(S(=O)(=O)N(C)C3CCCCC3)cc2c1=O | -4 | -8 | -4 | 49* | 13 | 4
C=CCc1cccc(/C=N/NC(=O)CNc2cccc3ccccc23)c1O | -6 | 13 | -1 | 39* | 4 | 17
CCCCCCOc1ccc(C(=O)O)cc1 | 2 | 8 | 3 | 2 | 2 | 4
Fc1cc(F)cc(NC(=S)NN2CCOCC2)c1 | 0 | -3 | -2 | -4 | 1 | -2
COc1ccccc1P(=O)(Cc1ccccc1)c1ccccc1 (stereo not drawn) | 6 | 6 | 2 | 2 | -5 | 2
Cc1ccccc1S(=O)(=O)NNC(=O)C(=O)NNc1ccccn1 | 2 | 5 | -26* | 4 | 13 | -2
CC(=O)Nc1nc(-c2ccc([N+](=O)[O-])cc2)cs1 | -2 | -4 | 2 | -4 | -7 | 0
COc1ccc(OCCC(=O)OCC(=O)NC2CCCCCCC2)cc1 | 0 | 3 | 1 | 4 | 5 | 3
CCN1CCN(Cc2c(O)ccc3c2O/C(=C\c2ccc(C)cc2)C3=O)CC1 | 3 | 3 | -29* | 2 | 3 | 3
N=c1oc2cc(O)ccc2cc1C(=O)Nc1nc2ccccc2s1 | 2 | 0 | -11 | 30* | 14 | 15
C[C@H](CO)N1C[C@H](C)[C@@H](CN(C)C(=O)Nc2ccccc2)Oc2ccc(NC(=O)C3CCCCC3)cc2C1=O | / | / | / | / | 5 | /
C#CCN1C(=O)S/C(=C\c2ccc(-c3ccc(C(=O)O)cc3C)o2)C1=O | 2 | 2 | -4 | -14 | 0 | 3
Cc1cccn2c(=O)c3cc(S(=O)(=O)c4ccc(Br)cc4)c(=N)n(C4CCCC4)c3nc12 | 3 | 3 | -3 | -3 | 5 | -3
